Activity calls are given as the source filed them. The calls were made as follows: active = hit-call score of the fitted dose curve at least 0.9, where 1 is the maximum; inactive = score below 0.9.
The compounds below were run on CD40, CD40 (gene 958) (assay: BSK_SAg_CD40: BioMAP Diversity Plus: SAg Assay for CD40 Biomarker Activity (AID 2283088)). Conditions: primary human HUVEC with PBMC; actives raise or lower the signal.
How it was run: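 Endpoint derived by fitting increases or decreases versus DMSO controls. CD40 is detected by fluorescence ELISA in a human vascular co-culture of endothelium and PBMC at 24 h.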

Compound | outcome | AC50
O=C=NCCCCCCN=C=O | inactive | –
c1ccc2ccccc2c1 | inactive | –
O=CCCCC=O | – | 29.8 µM (active)
COc1cc(C(=O)NC2CCN(C)CC2)ccc1Nc1ncc2c(n1)N(C1CCCC1)CC(F)(F)C(=O)N2C | – | 16.6 µM (active)
O=C1c2ccccc2C(=O)N1CCc1noc(-c2ccc(CN3CCCCCC3)s2)n1 | inactive | –
CCCC(=O)OCCC(C)C | inactive | –
Clc1cc(Cl)c2c(c1)N=C1CCCCCN1C2 | inactive | –
CC(C)(c1cc(Br)c(O)c(Br)c1)c1cc(Br)c(O)c(Br)c1 | – | 23 µM (active)
CCCOC(=O)c1cc(O)c(O)c(O)c1 | inactive | –
O=C(OCCCCCCOC(=O)c1ccccc1)c1ccccc1 | inactive | –
CC(C)(C)c1cc(/C=C2\SC(N)=NC2=O)cc(C(C)(C)C)c1O | – | 17.4 µM (active)
CCO[Si](CCCNC(N)=O)(OCC)OCC | inactive | –
O=C(O)Cn1c(=O)n(Cc2ccc(Br)cc2F)c(=O)c2ccc(Cl)cc21 | inactive | –
COc1ccc2cc(S(=O)(=O)N[C@H](CC(=O)N[C@H](Cc3ccc(CN4[C@H](C)CCC[C@@H]4C)cc3)C(=O)N(C)C(C)C)c3ccc4c(c3)OCO4)ccc2c1 | – | 24 µM (active)
CC(C)(C)c1csc(-c2cc3cc(OCc4ccccc4CC(=O)O)ccc3o2)n1 | – | 19.1 µM (active)
Cc1ccc(C(C)C)cc1 | inactive | –
O=C(O)c1ccccc1C(=O)OCc1ccccc1 | inactive | –
CCCCCCCC[Si](OCC)(OCC)OCC | inactive | –
CCN(Cc1cccnc1)C(=O)c1cccc(Cl)c1[C@]1(C)C(=O)N(Cc2ccc(OC)cc2OC)c2ccc(Cl)cc21 | – | 5.55 µM (active)
O=C(O)c1ccccc1-n1cc(C(=O)O)c(=O)c2cc(Nc3c(F)cc(F)cc3Cl)c(Cl)cc21 | inactive | –
Cc1cc2c(cc1C(F)(F)F)N(C(=O)Nc1ccc(Oc3cccnc3C)nc1)CC2 | – | 18.4 µM (active)
CCCCOC(=O)CC(CC(=O)OCCCC)(OC(C)=O)C(=O)OCCCC | inactive | –

What follows are compounds tested on CD69, CD69 (gene 969) (assay: BSK_SAg_CD69: BioMAP Diversity Plus: SAg Assay for CD69 Biomarker Activity (AID 2283089;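 as to AC50: cell surface CD69 protein quantified by ELISA with fluorescence detection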)). Conditions: primary human HUVEC with PBMC; actives raise or lower the signal.
How it was run: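 ELISA, fluorescence read-out: CD69 on human umbilical vein endothelial cell + PBMC co-culture, 24 h post-dosing. Gain or loss of signal fitted bidirectionally against DMSO baseline.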

Compound | outcome | AC50
O=C(O)Cc1cc(I)c(Oc2ccc(O)c(I)c2)c(I)c1 | inactive | –
Cc1cccc2ccccc12 | inactive | –
O=c1c(-c2ccc(O)cc2)coc2cc(O)cc(O)c12 | – | 20 µM (active)
CC/C(=C(/CC)c1ccc(O)cc1)c1ccc(O)cc1 | – | 25.1 µM (active)
Cc1cc(F)ccc1-c1cc(N2CC[C@@H](O)[C@H]2CO)ncc1N(C)C(=O)C(C)(C)c1cc(C(F)(F)F)cc(C(F)(F)F)c1 | – | 10.5 µM (active)
O=C1O[C@H]([C@@H](O)CO)C(O)=C1O | inactive | –
CO[C@H]1/C=C/O[C@@]2(C)Oc3c(C)c(O)c4c(O)c(c(/C=N/N5CCN(C)CC5)c(O)c4c3C2=O)NC(=O)/C(C)=C\C=C\[C@H](C)[C@H](O)[C@@H](C)[C@@H](O)[C@@H](C)[C@H](OC(C)=O)[C@@H]1C | – | 0.64 µM (active)
C[C@]12CC[C@@H]3c4ccc(O)cc4CC[C@H]3[C@@H]1CCC2=O | inactive | –
Oc1ccc2ccccc2c1 | inactive | –
c1ccc(C[n+]2cccc3ccccc32)cc1 | inactive | –
CCCCCCCCCCCO | inactive | –
O=C(Nc1ccc(Cl)cc1)Nc1ccc(Cl)c(Cl)c1 | – | 1.91 µM (active)
CCCCCCCCOC(=O)c1cc(O)c(O)c(O)c1 | – | 16.6 µM (active)
CN1C(=O)N(c2ccccc2Br)Cc2cnc(Nc3ccc4c(c3)OCC(CO)O4)nc21 (centres undefined) | – | 2.08 µM (active)
Cc1occc1C(=O)Nc1ccc(C(=O)N2CCC(F)(F)/C(=C\C(=O)N3CCC(N4CCCCC4)CC3)c3ccccc32)cc1 | inactive | –
Cc1oc2c(NC(=O)c3c(Cl)cccc3Cl)cccc2c1C(C)(C)O | – | 19.2 µM (active)
O=C=NCCCCCCN=C=O | inactive | –
c1ccc2ccccc2c1 | inactive | –
O=CCCCC=O | inactive | –
COc1cc(C(=O)NC2CCN(C)CC2)ccc1Nc1ncc2c(n1)N(C1CCCC1)CC(F)(F)C(=O)N2C | – | 10.8 µM (active)
O=C1c2ccccc2C(=O)N1CCc1noc(-c2ccc(CN3CCCCCC3)s2)n1 | inactive | –
CCCC(=O)OCCC(C)C | inactive | –
Clc1cc(Cl)c2c(c1)N=C1CCCCCN1C2 | inactive | –
CC(C)(c1cc(Br)c(O)c(Br)c1)c1cc(Br)c(O)c(Br)c1 | – | 28.4 µM (active)
CCCOC(=O)c1cc(O)c(O)c(O)c1 | inactive | –
O=C(OCCCCCCOC(=O)c1ccccc1)c1ccccc1 | inactive | –
CC(C)(C)c1cc(/C=C2\SC(N)=NC2=O)cc(C(C)(C)C)c1O | – | 20 µM (active)

— PubChem BioAssay (EPA / NIEHS)
